RTF Ca sens act: increases calcium sensitivity of human cardiac regulated thin filaments | 340,000 compounds, 0.24% hits | P19429+P45379 | activation, % at 7.2 µM | AID 493008 | IANBD-labeled TnC RTF fluorescence at EC20 calcium; 0% EC20 calcium, 100% full calcium;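 active means activation above the mean over all tested compounds plus 3 SD, cut at about 30% in these data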;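 further: rise in fluorescence read as greater calcium sensitivity of cardiac thin filaments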
IDE act: activators of human insulin-degrading enzyme in cells; HEK cells, FAbeta-B cleavage, fluorescence polarization; 0% vehicle, 100% cell-free pure enzyme wells; 340,000 compounds, 0.073% hits; activation, % at 5.96 µM; AID 493087; P14735;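 active means activation above the mean of all tested compounds plus 3 SD, set per screening campaign, cut at about 17% in these data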
Target sequence (P14735 whole entry, looked up): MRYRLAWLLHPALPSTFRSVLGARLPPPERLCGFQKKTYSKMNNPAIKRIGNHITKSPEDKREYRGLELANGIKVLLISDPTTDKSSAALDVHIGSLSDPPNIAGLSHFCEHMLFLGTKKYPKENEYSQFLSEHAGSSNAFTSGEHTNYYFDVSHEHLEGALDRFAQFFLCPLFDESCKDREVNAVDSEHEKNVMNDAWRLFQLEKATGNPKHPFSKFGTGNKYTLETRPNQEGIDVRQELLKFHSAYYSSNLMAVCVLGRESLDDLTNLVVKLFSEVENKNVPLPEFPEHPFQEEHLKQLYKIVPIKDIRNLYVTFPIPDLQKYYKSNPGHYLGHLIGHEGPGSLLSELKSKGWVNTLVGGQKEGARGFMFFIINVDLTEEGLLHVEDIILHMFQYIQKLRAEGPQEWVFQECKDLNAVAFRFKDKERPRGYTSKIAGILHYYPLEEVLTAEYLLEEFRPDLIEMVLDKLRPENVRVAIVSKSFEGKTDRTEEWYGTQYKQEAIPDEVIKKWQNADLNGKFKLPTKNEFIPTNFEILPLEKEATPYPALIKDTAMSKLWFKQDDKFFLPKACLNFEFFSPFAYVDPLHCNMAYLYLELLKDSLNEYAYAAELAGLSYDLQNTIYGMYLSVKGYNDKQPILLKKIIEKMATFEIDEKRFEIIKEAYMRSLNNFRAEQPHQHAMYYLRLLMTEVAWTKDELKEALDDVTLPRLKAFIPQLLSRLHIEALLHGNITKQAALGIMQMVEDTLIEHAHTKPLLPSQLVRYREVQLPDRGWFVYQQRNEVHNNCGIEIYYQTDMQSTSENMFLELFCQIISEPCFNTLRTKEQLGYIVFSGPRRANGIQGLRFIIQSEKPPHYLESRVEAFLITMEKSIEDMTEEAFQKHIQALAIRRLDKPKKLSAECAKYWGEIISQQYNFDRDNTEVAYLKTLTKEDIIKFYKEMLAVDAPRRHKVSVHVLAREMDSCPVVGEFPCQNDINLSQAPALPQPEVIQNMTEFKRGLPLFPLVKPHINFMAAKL
Cardiac RTF inh: cardiac RTF calcium desensitization; IANBD-labeled cardiac RTF, Ca2+ fluorescence; inhibition, % at 7.15 µM; 340,000 compounds, 0.12% hits; AID 493244;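 active means inhibition above the mean inhibition of all tested compounds plus 3 SD, cut at about 17% in these data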;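 further: assay run at fixed EC70 calcium of 1.6 mM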
IDE inh: inhibitors of human insulin-degrading enzyme in cells. 320,000 compounds, 0.41% hits. HEK cells, FAbetaB cleavage, fluorescence polarization. inhibition, % at 5.59 µM. P14735. AID 434962;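 active means percent inhibition above the average of all tested compounds plus 3 SD, set per screening campaign, cut at about 16% in these data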;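 further: IDE supplied by intact live HEK cells; FP after avidin binding of uncleaved biotin substrate so inhibition keeps polarization high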
A number is an active result. Sampled rows, rich in hits. Any-hit rate of the full collection: about 0.71%.

Results for CC[C@@]1(O)C(=O)OCc2c1cc1n(c2=O)Cc2cc3c(CN(C)C)c(O)ccc3nc2-1 ?
RTF Ca sens act: 221; IDE act: 24; Cardiac RTF inh: inactive; IDE inh: inactive

Results for Cc1cc(N2CCN(C(=O)/C=C/C(=O)O)CC2)c2ccccc2n1 ?
RTF Ca sens act: inactive; IDE act: inactive; Cardiac RTF inh: inactive; IDE inh: inactive

How did CCN1CCN(c2cc(C)c3cc(NC(=S)N4CCN(c5ccccc5)CC4)ccc3n2)CC1 do in these assays?
RTF Ca sens act: inactive; IDE act: 20; Cardiac RTF inh: inactive; IDE inh: inactive

How did CN(C)c1ccc(N=Cc2nc(-c3ccccc3)oc2O)cc1 do in these assays?
RTF Ca sens act: 45; IDE act: inactive; Cardiac RTF inh: inactive; IDE inh: inactive

Results for N=C1/C(=C/c2coc3ccccc3c2=O)C(=O)N=C2SC(c3ccco3)=NN12 ?
IDE inh: inactive

What do the screens show for `CCn1c(O)c(/C=N/NC(=O)c2ccncc2)c(=O)n(CC)c1=S`?
RTF Ca sens act: 97; IDE act: inactive; Cardiac RTF inh: inactive

How did CCN(CC(=O)Nc1ccc(OC)cc1)C(=O)c1cc(S(=O)(=O)N2CCOCC2)ccc1N1CCCC1 do in these assays?
RTF Ca sens act: inactive; IDE act: inactive; Cardiac RTF inh: inactive; IDE inh: inactive

What do the screens show for `Cc1ccc(C(=O)NCC(c2ccc(F)cc2)N2CCOCC2)cc1` (configuration not stated)?
RTF Ca sens act: inactive; IDE act: inactive; Cardiac RTF inh: inactive; IDE inh: inactive

What do the screens show for `NC(=O)c1ccc(NC(=O)COC(=O)CNC(=O)c2sc3ccccc3c2Cl)cc1`?
RTF Ca sens act: inactive; IDE act: inactive; Cardiac RTF inh: inactive; IDE inh: inactive

Results for CC(=O)c1ccc(OCc2cc(C(=O)N3CC4C[C@@H]5CC3C[C@H](C4)C5)no2)cc1 ?
RTF Ca sens act: inactive; IDE act: inactive; Cardiac RTF inh: inactive; IDE inh: inactive

Results for CC(C)(C)c1ccc(C(=O)n2cnc3ccccc32)cc1 ?
RTF Ca sens act: 50; IDE act: inactive; Cardiac RTF inh: inactive; IDE inh: inactive

What do the screens show for `C/C(=N\NC(=O)c1ccncc1)c1cc2ccccc2oc1=O`?
RTF Ca sens act: inactive; IDE act: inactive; Cardiac RTF inh: inactive; IDE inh: inactive

Results for Cc1ncoc1C(=O)NC1CCCc2c1cnn2-c1ccc(C(C)(C)C)cc1 (configuration not stated) ?
RTF Ca sens act: inactive; IDE act: inactive; Cardiac RTF inh: inactive

How did COc1ccc(OC)c(/C=C2/Sc3ccccc3C2=O)c1 do in these assays?
RTF Ca sens act: 37; IDE act: inactive; Cardiac RTF inh: inactive; IDE inh: inactive

What do the screens show for `COc1ccc(/C(C)=N/NC(=O)C(NC(=O)c2ccccc2)c2n[nH]c(=O)c3ccccc23)c(OC)c1` (configuration not stated)?
RTF Ca sens act: inactive; IDE act: inactive; Cardiac RTF inh: inactive; IDE inh: inactive

Results for CCN1CCN(CCNC(=O)c2ccc(/C=C3/Sc4ccccc4N(Cc4cccc(Cl)c4)C3=O)cc2)CC1 ?
RTF Ca sens act: inactive; IDE act: 38; Cardiac RTF inh: inactive; IDE inh: inactive

What do the screens show for `CC(C)C[C@H]1CNC(=S)N1CC1CCCN1C[C@H](CC(C)C)N1C[C@H](CC(C)C)N(CC2CCCCCC2)C1=S` (some centres not stated)?
RTF Ca sens act: inactive; IDE act: inactive; Cardiac RTF inh: inactive

What do the screens show for `COc1cc(/C=C(/C#N)c2nc3ccccc3[nH]2)ccc1OCC(=O)Nc1ccccc1C`?
RTF Ca sens act: inactive; IDE act: inactive; Cardiac RTF inh: inactive; IDE inh: inactive

What do the screens show for `CCCCC(CC)CO` (configuration not stated)?
RTF Ca sens act: inactive; IDE act: inactive; Cardiac RTF inh: inactive; IDE inh: inactive

What do the screens show for `NS(=O)(=O)c1ccc(CCNC(=O)c2cnccn2)cc1`?
RTF Ca sens act: inactive; IDE act: inactive; Cardiac RTF inh: inactive; IDE inh: inactive

How did CCCN1Cc2cccc(C(=O)NC(CC(=O)OCC)c3ccc(OCC)c(OC)c3)c2C1=O (configuration not stated) do in these assays?
RTF Ca sens act: inactive; IDE act: inactive; Cardiac RTF inh: inactive; IDE inh: inactive

Results for CCOC(=O)c1[nH]c2ccccc2c1NC(=S)Nc1cccc(C)c1C ?
RTF Ca sens act: inactive; IDE act: inactive; Cardiac RTF inh: inactive; IDE inh: inactive

How did Cc1nn(Cc2c(F)c(F)c(F)c(F)c2F)c(C)c1NC(=O)c1nn(C)c(C)c1Br do in these assays?
RTF Ca sens act: 47; IDE act: inactive; Cardiac RTF inh: inactive; IDE inh: inactive

What do the screens show for `O=C(COC(=O)c1c2c(nc3ccccc13)/C(=C/c1ccco1)CC2)NC1CCCC1`?
RTF Ca sens act: inactive; IDE act: inactive; Cardiac RTF inh: 17

What do the screens show for `COc1cccc(/C=N/c2nc3ccccc3[nH]2)c1O`?
RTF Ca sens act: 187; IDE act: inactive; Cardiac RTF inh: inactive; IDE inh: inactive

Results for CCc1cccc(Nc2cnn(C34C[C@@H]5C[C@@H](CC(CC(=O)O)(C5)C3)C4)c(=O)c2Cl)c1 ?
RTF Ca sens act: inactive; IDE act: inactive; Cardiac RTF inh: inactive; IDE inh: 21

Results for O=C1c2cccc3c(N4CCCCC4)ccc(c23)C(=O)N1CCO ?
RTF Ca sens act: 76; IDE act: inactive; Cardiac RTF inh: inactive; IDE inh: 51

Results for O=C(Nc1ccccc1)c1ccc(F)c(S(=O)(=O)N2CCOCC2)c1 ?
RTF Ca sens act: inactive; IDE act: inactive; Cardiac RTF inh: inactive; IDE inh: inactive

What do the screens show for `Cc1ccc(C)c(N2CCN(C(=S)Nc3ccc4nc(N5CCN(C)CC5)cc(C)c4c3)CC2)c1`?
RTF Ca sens act: inactive; IDE act: 22; Cardiac RTF inh: inactive; IDE inh: inactive

Results for Cc1[nH]c(C)c(S(=O)(=O)Nc2cccc(Cl)c2C)c1C(=O)N1CCCCC1 ?
RTF Ca sens act: inactive; IDE act: inactive; Cardiac RTF inh: inactive; IDE inh: inactive

What do the screens show for `S=C(NCc1ccccc1)N1CCN(C(=S)NCc2ccccc2)CC1`?
RTF Ca sens act: inactive; IDE act: inactive; Cardiac RTF inh: inactive; IDE inh: inactive

What do the screens show for `Nc1cc(C(Cl)=C(Cl)Cl)c(S(N)(=O)=O)cc1S(N)(=O)=O`?
RTF Ca sens act: inactive; IDE act: inactive; Cardiac RTF inh: inactive; IDE inh: inactive

Results for CC(=O)Oc1ccc(N2C(=O)C3C(C2=O)C(C(=O)c2ccc(Cl)cc2)N2CCCC32)cc1 (configuration not stated) ?
RTF Ca sens act: 45; IDE act: inactive; Cardiac RTF inh: inactive; IDE inh: inactive

How did Cc1ccc2sc(N(CCCN(C)C)C(=O)c3ccc(Br)s3)nc2c1C do in these assays?
RTF Ca sens act: inactive; IDE act: 18; Cardiac RTF inh: inactive; IDE inh: inactive

What do the screens show for `CCOC(=O)C1(C(=O)OCC)NC(=O)CC1C(C)C` (configuration not stated)?
RTF Ca sens act: inactive; IDE act: inactive; Cardiac RTF inh: inactive

Results for COc1ccccc1-c1cccc([C@@H]2C[C@H]3[C@@H](CN2)CON3C)c1 ?
RTF Ca sens act: inactive; IDE act: inactive; Cardiac RTF inh: inactive

How did O=C(Nc1ccccc1F)C(=Cc1sc(N2CCOCC2)nc1-c1ccccc1)C(=O)Nc1ccccc1F do in these assays?
RTF Ca sens act: 30; IDE act: inactive; Cardiac RTF inh: inactive; IDE inh: inactive

From PubChem BioAssay
